Reference: PubChem BioAssay (NCI)
This is part of a sample that, as a whole, favours compounds with a hit. Of some 83,000 tested, about 20% had one in any assay.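 Step 1: grow cells in 96-well plates. Step 2: add test compound at a single concentration. Step 3: incubate 48 h. Step 4: record percent growth.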 The source made the active and inactive calls. The calls were made as follows: active = growth percent below 10; inactive = the rest.

What was measured:
Test in all cases: NCI-60 one-dose screen, 48 h (100 = growth as untreated, 0 = no growth, -100 = all killed)
Conditions in all cases: 10 µM unless noted
RPMI-8226 leukemia = system: RPMI-8226 leukemia
OVCAR-8 ovarian = system: OVCAR-8 ovarian
OVCAR-5 ovarian = system: OVCAR-5 ovarian
OVCAR-4 ovarian = system: OVCAR-4 ovarian
SK-OV-3 ovarian = system: SK-OV-3 ovarian
OVCAR-3 ovarian = system: OVCAR-3 ovarian
HS 578T breast = system: HS 578T breast
NCI/ADR-RES ovarian = system: NCI/ADR-RES ovarian
T-47D breast = system: T-47D breast

Measured: growth

CCOC(=O)c1c2c(c(C)n1Cc1ccccc1)-c1nc(N)ncc1CC2
inactive: RPMI-8226 leukemia 80% | OVCAR-8 ovarian 104% | OVCAR-5 ovarian 78.6% | OVCAR-4 ovarian 105% | SK-OV-3 ovarian 118% | OVCAR-3 ovarian 125% | HS 578T breast 93.6% | NCI/ADR-RES ovarian 101% | T-47D breast 86.4%

O=c1c(O)cccn1CCCNCCCN(CCCn1cccc(O)c1=O)CCCn1cccc(O)c1=O
inactive: RPMI-8226 leukemia 131% | OVCAR-8 ovarian 114% | OVCAR-5 ovarian 94.7% | OVCAR-4 ovarian 101% | SK-OV-3 ovarian 97.3% | OVCAR-3 ovarian 103% | HS 578T breast 120% | NCI/ADR-RES ovarian 101% | T-47D breast 101%

O=c1[nH]c(Cl)nc2c1cnn2-c1ccccc1
inactive: RPMI-8226 leukemia 51.7% | OVCAR-8 ovarian 106% | OVCAR-5 ovarian 97.2% | OVCAR-4 ovarian 82.6% | SK-OV-3 ovarian 110% | OVCAR-3 ovarian 93.4% | HS 578T breast 93.4% | NCI/ADR-RES ovarian 96.3% | T-47D breast 98.4%

Nc1nc(Cl)c2[nH]cnc2n1
inactive: RPMI-8226 leukemia 107% | OVCAR-8 ovarian 109% | OVCAR-5 ovarian 93.5% | OVCAR-4 ovarian 101% | SK-OV-3 ovarian 93.2% | OVCAR-3 ovarian 125% | HS 578T breast 117% | NCI/ADR-RES ovarian 51% | T-47D breast 103%

CC(=O)Nc1ccc2c(c1)Cc1c(F)c(F)c(F)c(F)c1-2
active: NCI/ADR-RES ovarian -39.9%
inactive: RPMI-8226 leukemia 22.5% | OVCAR-8 ovarian 79.6% | OVCAR-5 ovarian 44.1% | OVCAR-4 ovarian 85.7% | SK-OV-3 ovarian 113% | OVCAR-3 ovarian 105% | HS 578T breast 96.6% | T-47D breast 85.6%

C/C(=N/N=C(N)N)c1ccc(Cl)cc1
inactive: RPMI-8226 leukemia 89.8% | OVCAR-8 ovarian 110% | OVCAR-5 ovarian 87.8% | OVCAR-4 ovarian 92.9% | SK-OV-3 ovarian 89.5% | OVCAR-3 ovarian 110% | HS 578T breast 272% | NCI/ADR-RES ovarian 86.5% | T-47D breast 79.3%

CN(C)c1nc(-c2ccco2)n2nc(-c3ccco3)cc2n1
inactive: RPMI-8226 leukemia 65.1% | OVCAR-8 ovarian 92.8% | OVCAR-5 ovarian 108% | OVCAR-4 ovarian 80.1% | SK-OV-3 ovarian 98.7% | OVCAR-3 ovarian 92.9% | HS 578T breast 78.1% | NCI/ADR-RES ovarian 90.7% | T-47D breast 38%

O=c1ccn(C2OC(CO)C(O)C2F)c(=O)[nH]1 (stereo unspecified)
inactive: RPMI-8226 leukemia 106% | OVCAR-8 ovarian 115% | OVCAR-5 ovarian 94% | OVCAR-4 ovarian 110% | SK-OV-3 ovarian 114% | OVCAR-3 ovarian 109% | HS 578T breast 140% | NCI/ADR-RES ovarian 98.5% | T-47D breast 90%

COc1cc2c(C#N)n3c(c2cc1OC)C(=O)C(c1ccccc1)Oc1ccccc1-3 (stereo unspecified)
inactive: RPMI-8226 leukemia 28.7% | OVCAR-8 ovarian 18.1% | OVCAR-5 ovarian 69.2% | OVCAR-4 ovarian 16% | SK-OV-3 ovarian 97.6% | OVCAR-3 ovarian 53.2% | HS 578T breast 73.5% | NCI/ADR-RES ovarian 21.5% | T-47D breast 17.1%

O=C(Nc1ncc([N+](=O)[O-])s1)c1cccc([N+](=O)[O-])c1
inactive: OVCAR-8 ovarian 43.1% | OVCAR-5 ovarian 87.6% | OVCAR-4 ovarian 40.5% | SK-OV-3 ovarian 64.1% | OVCAR-3 ovarian 21.3% | HS 578T breast 49.2% | NCI/ADR-RES ovarian 39.9% | T-47D breast 24.7%
active: RPMI-8226 leukemia -6.2%

C[C@]12CC[C@@H]3c4ccc(O)c([N+](=O)[O-])c4CC[C@H]3[C@@H]1CC[C@@H]2NS(=O)(=O)c1ccc(C(F)(F)F)cc1
inactive: RPMI-8226 leukemia 15.6% | OVCAR-8 ovarian 26.9% | OVCAR-5 ovarian 80.8% | OVCAR-4 ovarian 31% | SK-OV-3 ovarian 74.2% | OVCAR-3 ovarian 23.2% | HS 578T breast 52.7% | NCI/ADR-RES ovarian 27.7% | T-47D breast 18.6%

C[C@]12C[C@H](O)[C@H]3[C@@H](CCC4=CC(=O)CC[C@@]43C)[C@@H]1CC[C@@H]2C(=O)CO
active: RPMI-8226 leukemia 0.491% | NCI/ADR-RES ovarian -34.7%
inactive: OVCAR-8 ovarian 104% | OVCAR-5 ovarian 43.8% | OVCAR-4 ovarian 97.7% | SK-OV-3 ovarian 81.3% | OVCAR-3 ovarian 110% | HS 578T breast 108% | T-47D breast 92%

NC(N)=N/N=C(/c1ccccc1)c1ccc(Cl)cc1
inactive: RPMI-8226 leukemia 172% | OVCAR-8 ovarian 103% | OVCAR-5 ovarian 96% | OVCAR-4 ovarian 95.2% | SK-OV-3 ovarian 81.2% | NCI/ADR-RES ovarian 82.6% | T-47D breast 64.5%
active: OVCAR-3 ovarian 5.42% | HS 578T breast -22.5%

CCN(CC)CCOc1ccc(C2=C(c3ccccc3)CCc3cc(OC)ccc32)cc1
inactive: OVCAR-8 ovarian 46.6% | OVCAR-5 ovarian 22.2% | OVCAR-4 ovarian 52.3% | SK-OV-3 ovarian 68.9% | OVCAR-3 ovarian 12.7% | T-47D breast 25%
active: RPMI-8226 leukemia -64.7% | HS 578T breast -6.19% | NCI/ADR-RES ovarian -26.1%

CCOC(=O)c1c2c(c(C)n1Cc1ccc(OC)cc1)-c1nc(N)ncc1CC2
inactive: RPMI-8226 leukemia 119% | OVCAR-8 ovarian 115% | OVCAR-5 ovarian 103% | OVCAR-4 ovarian 112% | SK-OV-3 ovarian 107% | OVCAR-3 ovarian 104% | HS 578T breast 111% | NCI/ADR-RES ovarian 104% | T-47D breast 105%

O=C1Nc2ccc(F)cc2/C1=C/c1nc(-c2ccc(F)cc2)n2ccccc12
inactive: RPMI-8226 leukemia 117% | OVCAR-8 ovarian 97.7% | OVCAR-5 ovarian 94.7% | OVCAR-4 ovarian 96.3% | SK-OV-3 ovarian 108% | OVCAR-3 ovarian 112% | HS 578T breast 100% | NCI/ADR-RES ovarian 112% | T-47D breast 96.6%

Cc1ccc([N+](=O)[O-])cc1NC(=O)Nc1cccc(F)c1
inactive: RPMI-8226 leukemia 19.4% | OVCAR-8 ovarian 71.6% | OVCAR-5 ovarian 89.6% | OVCAR-4 ovarian 50.3% | SK-OV-3 ovarian 98.7% | OVCAR-3 ovarian 51.8% | HS 578T breast 120% | NCI/ADR-RES ovarian 64.3% | T-47D breast 29.8%

Nc1nonc1-c1nc2ccccc2n1CC(=O)Nc1ccc2c(c1)COC2=O
inactive: RPMI-8226 leukemia 99.1% | OVCAR-8 ovarian 94.3% | OVCAR-5 ovarian 94% | OVCAR-4 ovarian 93% | SK-OV-3 ovarian 90.9% | OVCAR-3 ovarian 94.2% | HS 578T breast 65.9% | NCI/ADR-RES ovarian 85.6% | T-47D breast 85.8%

O=C(Nc1ccc(Nc2ccncc2)cc1)c1ccc(Nc2ccnc3ccc([N+](=O)[O-])cc23)cc1[N+](=O)[O-]
inactive: RPMI-8226 leukemia 77.8% | OVCAR-8 ovarian 44.4% | OVCAR-5 ovarian 97.4% | OVCAR-4 ovarian 91.1% | SK-OV-3 ovarian 82.8% | OVCAR-3 ovarian 98.1% | NCI/ADR-RES ovarian 52% | T-47D breast 62.2%
active: HS 578T breast -5.48%

CCC(c1ccccc1)c1noc(CCN(CC)CC)n1 (stereo unspecified)
inactive: RPMI-8226 leukemia 76.7% | OVCAR-8 ovarian 94.8% | OVCAR-5 ovarian 89.8% | OVCAR-4 ovarian 109% | SK-OV-3 ovarian 97% | OVCAR-3 ovarian 115% | HS 578T breast 125% | NCI/ADR-RES ovarian 105% | T-47D breast 94.4%

CCCc1nn(C)c2c(=O)[nH]c(-c3cc(S(=O)(=O)N4CCN(C)CC4)ccc3OCC)nc12
inactive: RPMI-8226 leukemia 101% | OVCAR-8 ovarian 109% | OVCAR-5 ovarian 95.6% | OVCAR-4 ovarian 111% | SK-OV-3 ovarian 100% | OVCAR-3 ovarian 111% | HS 578T breast 104% | NCI/ADR-RES ovarian 90.2% | T-47D breast 98.4%

Cc1cc(C(C)(C)c2cc(C)c(O)c(CN(C)C)c2)cc(CN(C)C)c1O
inactive: RPMI-8226 leukemia 84.1% | OVCAR-8 ovarian 89.4% | OVCAR-5 ovarian 102% | OVCAR-4 ovarian 99.1% | SK-OV-3 ovarian 104% | OVCAR-3 ovarian 85.7% | HS 578T breast 76.1% | NCI/ADR-RES ovarian 95.7% | T-47D breast 107%

COc1ncc(-c2ccc3nccc(C#CCN4CCN(S(C)(=O)=O)CC4)c3c2)cc1NS(=O)(=O)c1ccc(F)cc1F
inactive: OVCAR-5 ovarian 11.3%
active: RPMI-8226 leukemia -30.1% | OVCAR-8 ovarian 7.2% | OVCAR-4 ovarian 8.24% | SK-OV-3 ovarian -11.1% | OVCAR-3 ovarian -20.7% | HS 578T breast -13.9% | NCI/ADR-RES ovarian 6.28% | T-47D breast 3.5%

O=[N+]([O-])c1ccc(N/N=C\c2ccccc2[N+](=O)[O-])nc1
inactive: RPMI-8226 leukemia 102% | OVCAR-8 ovarian 107% | OVCAR-5 ovarian 124% | OVCAR-4 ovarian 120% | SK-OV-3 ovarian 121% | OVCAR-3 ovarian 109% | HS 578T breast 97.7% | NCI/ADR-RES ovarian 108% | T-47D breast 107%

CCOc1nc(-c2ccccc2)cc2c(O)c(C(=O)n3nc(C)cc3C)[nH]c(=O)c12
inactive: RPMI-8226 leukemia 103% | OVCAR-8 ovarian 101% | OVCAR-5 ovarian 106% | OVCAR-4 ovarian 100% | SK-OV-3 ovarian 102% | OVCAR-3 ovarian 112% | HS 578T breast 115% | NCI/ADR-RES ovarian 111% | T-47D breast 107%

COc1cccc2c1C(=O)c1c(O)c3c(c(O)c1C2=O)C[C@@](O)(/C(C)=N/NC(=O)c1cccc([N+](=O)[O-])c1)C[C@@H]3OC1CC(N)C(O)C(C)O1 (stereo partly specified)
active: RPMI-8226 leukemia -55.6% | OVCAR-8 ovarian -6.79% | OVCAR-5 ovarian -9.12% | OVCAR-4 ovarian -17.3% | SK-OV-3 ovarian -29.7% | OVCAR-3 ovarian -40.7% | HS 578T breast -12.3% | T-47D breast -28.9%
inactive: NCI/ADR-RES ovarian 58.3%

CC1=NN(c2ccccc2Cl)C(=O)/C1=C\c1cn(S(=O)(=O)c2ccc(C)cc2)c2ccccc12
inactive: RPMI-8226 leukemia 113% | OVCAR-8 ovarian 108% | OVCAR-5 ovarian 88.1% | OVCAR-4 ovarian 103% | SK-OV-3 ovarian 105% | OVCAR-3 ovarian 110% | HS 578T breast 116% | NCI/ADR-RES ovarian 85.1% | T-47D breast 91.5%

COc1ccc(C2=NN(C(=O)c3cc(OC)c(OC)c(OC)c3)C(c3ccc(C#N)cc3)C2)cc1OC (stereo unspecified)
inactive: RPMI-8226 leukemia 60.8% | OVCAR-8 ovarian 32.8% | OVCAR-5 ovarian 58.8% | OVCAR-4 ovarian 62.1% | SK-OV-3 ovarian 19.8% | T-47D breast 37.1%
active: OVCAR-3 ovarian -47.8% | HS 578T breast -18.3% | NCI/ADR-RES ovarian 2.92%

Cc1nc(N)[nH]c(=O)c1C
inactive: RPMI-8226 leukemia 83.7% | OVCAR-8 ovarian 105% | OVCAR-5 ovarian 98.3% | OVCAR-4 ovarian 111% | SK-OV-3 ovarian 99.4% | OVCAR-3 ovarian 121% | HS 578T breast 183% | NCI/ADR-RES ovarian 91% | T-47D breast 83%
